# Shown are actives, neighbours in structure and some others; about 2.1% of the full set was active somewhere.
# Gli-Sufu antag: blocks Gli-Sufu signaling in a luciferase reporter | Sufu-KO-LIGHT fibroblasts, Gli luciferase reporter luminescence | inhibition, % at 5 µM | 340,000 compounds, 0.74% hits | AID 588413;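 active means inhibition above about 55%, limit read from the data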;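 further: 0% = DMSO-treated cells and 100% = wells with medium but no cells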
# Env fusion inh: inhibitors of HIV Env-mediated cell fusion. HeLa-JRFL Env/CEM21 cell fusion, luciferase. inhibition, % at 12.3 µM. 360,000 compounds, 1.1% hits. AID 651610;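 active means mean replicate inhibition score of at least 50 and every replicate individually at or above 50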;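 further: 0% = plate neutral controls and 100% = maraviroc near 300 nM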
# aDG glyco act: alpha-DG glycosylation activation; 360,000 compounds, 0.22% hits; Pro5-aDG cells, alpha-DG glycosylation AlphaScreen (IIH6); 0% Pro5, 100% B10-LARGE cell signal; activation, % at 10 µM; AID 624168;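 active means activation of at least 8% versus controls, or a plate z-score of at least 8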;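 further: Pro5 are CHO cells carrying HIG-tagged alpha-DG that lacks glycosylation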
# NR2F2 inh: inhibitors of human COUP-TFII (NR2F2). HEK293T NGFI-A luciferase reporter, luminescence. 370,000 compounds, 0.7% hits. P24468. inhibition, % at 8.6 µM. AID 686940;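 active means inhibition above a per-plate cutoff, mean inhibition of test wells between control levels plus 3 SD, cut at about 38% in these data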;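 further: cells cotransfected with COUP-TFII expression vector driving the NGFI-A reporter; 0% = median of COUP-TF2 test wells and 100% = reporter-only cells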
# Target sequence (P24468 whole entry, looked up): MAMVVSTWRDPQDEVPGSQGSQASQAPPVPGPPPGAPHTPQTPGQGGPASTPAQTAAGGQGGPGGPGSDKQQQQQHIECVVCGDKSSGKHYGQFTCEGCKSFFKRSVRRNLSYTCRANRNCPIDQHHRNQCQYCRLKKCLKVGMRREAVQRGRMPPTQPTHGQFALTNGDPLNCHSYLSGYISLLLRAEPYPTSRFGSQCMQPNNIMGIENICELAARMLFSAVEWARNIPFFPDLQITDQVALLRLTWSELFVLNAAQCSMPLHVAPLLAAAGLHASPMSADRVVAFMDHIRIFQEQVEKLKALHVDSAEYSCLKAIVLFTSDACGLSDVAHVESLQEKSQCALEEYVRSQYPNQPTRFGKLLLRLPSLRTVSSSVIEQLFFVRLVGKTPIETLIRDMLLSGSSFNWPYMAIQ
# GalR3 antag: blocks the human galanin receptor 3; HEK293 GalR3-CNG cAMP membrane potential fluorescence; galR3 body fused to GalR1 C-terminus; AID 651719; 360,000 compounds, 0.44% hits; inhibition, % at 3 µM;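 active means inhibition above the screen-wide average plus 3 SD, cut at about 13% in these data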;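 further: forskolin and galanin both at EC90 stimulate the cells; cAMP rise reported by CNG channel membrane potential dye signal; 0% = forskolin plus galanin with DMSO and 100% = forskolin alone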
# Target sequence (O60755 1-299 limits assumed): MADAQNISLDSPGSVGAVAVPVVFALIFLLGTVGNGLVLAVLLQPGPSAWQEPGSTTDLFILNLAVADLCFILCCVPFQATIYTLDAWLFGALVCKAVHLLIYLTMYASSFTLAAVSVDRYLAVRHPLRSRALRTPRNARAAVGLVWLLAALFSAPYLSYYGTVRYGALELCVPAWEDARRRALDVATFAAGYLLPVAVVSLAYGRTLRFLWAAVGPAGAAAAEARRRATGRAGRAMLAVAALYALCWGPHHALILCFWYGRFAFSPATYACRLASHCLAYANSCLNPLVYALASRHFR
# Gli-Sufu confirm: confirmation of Gli-SUFU pathway antagonists | shares compounds with Gli-Sufu antag | Sufu-KO-LIGHT cells, Gli luciferase reporter, luminescence | inhibition, % at 5 µM | 2,500 compounds, 40% hits;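 active means mean inhibition at 5 µM reaching about 45%, limit read from the data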;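 further: plate controls were DMSO-treated cells for no effect and wells lacking cells for full effect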
# SufuKO cytotox: cytotoxic in Gli-SUFU antagonist counter-screen; shares compounds with Gli-Sufu antag; cytotoxicity, % at 5 µM; AID 651994; 2,500 compounds, 32% hits; Sufu-KO-LIGHT cells cytotoxicity, ATP luminescence;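 active means mean cytotoxicity at 5 µM above about 25%, limit read from the data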;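 further: cells exposed to compound overnight for roughly 16 to 18 hours; plate controls were DMSO wells with cells for no effect and medium without cells for full effect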
# Wnt3a cs: Wnt3a reporter inhibition counter-screen | AID 651995 | inhibition, % at 6.25 µM | 2,500 compounds, 20% hits | shares compounds with Gli-Sufu antag | Wnt-LIGHT cells, Wnt3a-driven luciferase reporter, luminescence;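 active means mean inhibition above about 25%, limit read from the data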
# aDG conf: confirmation of alpha dystroglycan glycosylation activators; 600 compounds, 17% hits; activation, % at 10 µM (by protocol); AID 651671; Pro5-aDG cells, alpha-DG glycosylation, IIH6 AlphaLISA; scaled to LARGE-overexpressing B10 cells as 100%; shares compounds with aDG glyco act;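 active means activation of at least 7% in one or more replicates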;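 further: cells exposed to compound for two days before detection; 0% = DMSO-treated Pro5 cells and 100% = DMSO-treated B10-LARGE cells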
# GalR3 conf: confirmation of human galanin receptor 3 antagonists; shares compounds with GalR3 antag; HEK293 GalR3 CNG cAMP biosensor, membrane potential fluorescence; galR3 fused to GalR1 carboxy tail; challenged with forskolin and galanin at EC90; inhibition, % at 3 µM; 1,600 compounds, 59% hits; AID 652245;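 active means inhibition above the primary screen's cutoff, the mean inhibition of all screened compounds plus 3 SD, cut at about 13% in these data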;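 further: 0% = forskolin plus galanin and 100% = forskolin alone with DMSO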
# CNG parental: acts as nonspecific agonist in parental HEK-CNG cells. 1,600 compounds, 10% hits. activation, % at 3 µM. AID 652268. shares compounds with GalR3 antag. HEK293-CNG parental cells, cAMP membrane potential fluorescence; normalised: DMSO wells 0%, forskolin wells 100%; in the data active means activation above about 1.3%
# Gal4-VP16 ctr: counter-screen for COUP-TFII antagonists: inhibitors of VP16; shares compounds with NR2F2 inh; HEK293 Gal4-VP16 luciferase reporter, luminescence; inhibition, % at 8.5 µM; 2,500 compounds, 25% hits; AID 687007; in the data active means inhibition above about 13%
# COUP-TFII conf: confirmation of human COUP-TFII (NR2F2) inhibitors; shares compounds with NR2F2 inh; HEK293 NGFI-A luciferase reporter, luminescence; inhibition, % at 8.5 µM; 2,500 compounds, 45% hits; AID 687008;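 active means mean inhibition over three repeats above a set limit taken from the earlier primary screen, cut at about 38% in these data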;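 further: 100% = cells given the luciferase reporter alone without the COUP-TF2 vector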
# Numbers without * were called inactive; . = no result shown.
SMILES,Gli-Sufu antag,Env fusion inh,aDG glyco act,NR2F2 inh,GalR3 antag,Gli-Sufu confirm,SufuKO cytotox,Wnt3a cs,Gal4-VP16 ctr,COUP-TFII conf,others
O=C(CN1C(=O)CN=C(c2ccccc2)c2cc(Cl)ccc21)NC1CCCCC1,.,.,.,7.0,.,.,.,.,.,.,
COc1cc2c(cc1OC)[C@@H]1C(=O)c3ccc4c(c3O[C@@H]1CO2)C[C@H](C(C)C)O4,83.3*,29.4,2.6,67.2*,97.5*,85.3*,42.2*,52.8*,2.5,62.6*,GalR3 conf=115.5*;CNG parental=0.1
CC(=O)c1cn(Cc2ccccc2F)c2ccccc12,59.4*,19.6,0.6,54.0*,-10.6,48.7*,36.5*,19.0,10.5,47.9*,
Cc1cc(-c2ccccc2)cc(-c2ccccc2)[n+]1CCc1ccccc1,91.7*,17.3,0.3,37.9*,-5.0,91.9*,47.5*,73.0*,15.4*,25.9,
O=C1NCN(c2ccccc2)C12CCN(C(c1cc3ccccc3o1)c1nnnn1C1CCCCC1)CC2 (stereo not given),.,-16.0,8.4*,-8.9,-5.2,.,.,.,.,.,aDG conf=-0.3
CO[C@H]([C@H](C)/C=C/N(C)C=O)[C@@H](C)C(=O)CC[C@H](C)[C@H](O)[C@H](C)[C@H]1OC(=O)/C=C/C(C)=C/[C@H](O)[C@H](OC)C[C@@H]2C=CC[C@@H](C[C@H](OC)[C@@H](CO)[C@@H](OC)C[C@@H](OC)[C@@H]1C)O2,.,.,.,-21.5,.,.,.,.,.,.,
CN1CCN(c2nc([N+](=O)[O-])nn2C)CC1,-11.5,-4.3,24.7*,-3.1,-2.9,.,.,.,.,.,aDG conf=1.8
O=C(NCCN1CCC2(CC1)C(=O)NCN2c1ccccc1)c1ccc(Cl)c(Cl)c1,.,14.9,.,-16.6,-7.8,.,.,.,.,.,
O=C(CN1C(=O)[C@@H](Cc2ccccc2)N=C(c2ccccc2)c2ccccc21)NC1CCCCC1,.,.,.,12.1,.,.,.,.,.,.,
COc1cc2c(cc1OC)C1C(=O)c3ccc4c(c3OC1CO2)CC(C(C)C)O4 (stereo not given),85.2*,28.3,1.5,72.9*,95.5*,89.3*,46.9*,37.3*,-0.7,68.9*,GalR3 conf=108.0*;CNG parental=0.1
O=C(c1ccc(C(F)(F)F)cc1)C1CCCN(Cc2ccncc2)C1 (stereo not given),55.8*,22.7,1.6,45.5*,4.1,38.1,21.4,-5.0,6.8,18.1,
CC[C@@H](O)C[C@H]1CCC[C@@]2(C[C@@H]3OC(=O)/C=C/[C@@](C)(O)[C@@H](O)[C@H](C)[C@@H](O)[C@H](OC4CCC(N(C)C)C(C)O4)[C@@H](O)[C@](C)(O)CCCCC/C=C/[C@@H]4CC(C)(C)O[C@@]4(O)C[C@H](O2)[C@H]3C)O1 (stereo not given in full),88.8*,35.3,-0.5,79.5*,6.9,89.0*,20.4,22.4,3.0,73.1*,
C[C@H](CO)N1C[C@H](C)[C@H](CN(C)C(=O)Oc2cccc3ccccc23)OCc2cnnn2CCCC1=O,.,-67.3,0.2,-10.6,-6.7,.,.,.,.,.,
CCC(=NCCc1c[nH]c2ccccc12)c1c(O)n(C)c(=O)n(C)c1=O,32.9,81.4*,5.0*,47.4*,76.3*,.,.,.,-1.1,19.6,aDG conf=0.3;GalR3 conf=36.8*;CNG parental=6.7*
O=C1C2CCCN2C(c2ccc(Cl)c(Cl)c2)N1c1ccccn1 (stereo not given),2.7,-46.5,7.0*,-0.1,-2.3,.,.,.,.,.,aDG conf=-0.1
CC12CC[C@H]3[C@@H](CCC4(O)C[C@H](O)CCC34/C=N/NC(=O)c3ccc(O)cc3)C1(O)CCC2C1=CC(=O)OC1 (stereo not given in full),-0.6,-2.6,0.0,-1.6,-4.7,.,.,.,.,.,
CCC(C)NC(=O)CCC(=O)OC1O[C@H]2OC3(C)CC[C@H]4[C@H](C)CCC(C1C)C24OO3 (stereo not given in full),79.1*,48.1,0.9,51.2*,-11.4,84.2*,22.4,25.5*,12.3,49.2*,
O=Cc1cn(Cc2ccccc2F)c2ccccc12,2.7,22.6,0.7,13.0,-3.6,.,.,.,.,.,
CC(=O)c1cn(Cc2ccccc2C#N)c2ccccc12,58.7*,2.3,7.5*,47.3*,90.3*,62.6*,18.4,34.1*,2.2,53.0*,GalR3 conf=102.6*;CNG parental=0.5
N#CC1c2ccccc2-n2nncc2CN1C(=O)c1ccc([N+](=O)[O-])o1 (stereo not given),.,.,.,3.7,.,.,.,.,.,.,
CC12CC[C@H]3[C@@H](CCC4(O)C[C@H](O)CCC34/C=N/NC(=O)c3ccccc3F)C1(O)CCC2C1=CC(=O)OC1 (stereo not given in full),-3.0,-10.7,0.0,12.8,37.2*,.,.,.,.,.,GalR3 conf=23.4*;CNG parental=-0.3
CCN1CCN(c2nc([N+](=O)[O-])nn2C)CC1,8.2,-9.5,0.1,-7.4,-3.8,.,.,.,.,.,
C[C@@H]1CC[C@H]2[C@@H](C)C(=O)O[C@@H]3O[C@@]4(C)CC[C@@H]1[C@]32OO4,15.0,.,-0.1,2.1,-1.0,.,.,.,.,.,
O=C(NCCN1CCC2(CC1)C(=O)NCN2c1ccccc1)c1ccc(OC(F)(F)F)cc1,.,12.9,.,10.3,-2.8,.,.,.,.,.,
COc1cc2c(cc1OC)[C@H]1C(=O)c3ccc4c(c3O[C@H]1CO2)C[C@@H](C(C)(C)O)O4,13.8,-15.4,0.2,5.8,-8.7,.,.,.,.,.,
Fc1ccc(C[n+]2c(-c3ccccc3)cc(-c3ccccc3)cc2-c2ccccc2)cc1,43.4,36.6,.,22.7,-5.2,.,.,.,.,.,

# Bioassay records from PubChem.
